# Test results reported in PubChem BioAssay (NCATS).
# Records with an inconclusive call do not appear. Calls of active or inactive are those of the source. Calls follow the shape of the dose curve; as a rule, active = well fitted curve in the direction sought with a large enough effect in the signal ratio, with a control signal flat (not every such curve was filed as active); inconclusive = small, poorly fitted or top-dose-only effect, or effect the other way, or a change in a side signal; inactive = no such curve, though single readings can be large or run the other way; the % refers to the signal ratio.
# Biological target: Peroxisome proliferator-activated receptor gamma (Homo sapiens) (UniProt P37231)
# Sequence (P37231 whole entry, looked up): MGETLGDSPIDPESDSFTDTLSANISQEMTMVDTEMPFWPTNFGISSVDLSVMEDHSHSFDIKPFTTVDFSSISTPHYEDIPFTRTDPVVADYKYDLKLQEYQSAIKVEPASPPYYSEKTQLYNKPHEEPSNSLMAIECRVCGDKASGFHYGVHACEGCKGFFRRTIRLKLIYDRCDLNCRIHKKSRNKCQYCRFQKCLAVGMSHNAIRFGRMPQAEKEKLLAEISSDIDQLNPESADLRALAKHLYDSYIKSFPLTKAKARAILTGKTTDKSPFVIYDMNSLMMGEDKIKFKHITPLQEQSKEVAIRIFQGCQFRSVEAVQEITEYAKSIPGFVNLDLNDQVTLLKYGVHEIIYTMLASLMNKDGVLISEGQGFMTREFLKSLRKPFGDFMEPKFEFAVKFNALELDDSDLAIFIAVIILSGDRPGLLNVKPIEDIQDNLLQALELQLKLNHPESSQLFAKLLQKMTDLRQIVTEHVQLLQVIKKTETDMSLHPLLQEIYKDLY
# Assay: qHTS assay for small molecule agonists of peroxisome proliferator-activated receptor gamma signaling (AID 588536)
# Details: HEK293 PPARg-UAS-bla, beta-lactamase ratio, 16 h; series mostly up to 76.7 µM; activation: at the top concentration
# Description: NIH Chemical Genomics Center [NCGC] U.S. Environmental Protection Agency [EPA] National Institutes of Environmental Health Sciences [NIEHS] National Toxicology Program [NTP] NCGC Assay Overview The Peroxisome proliferator-activated receptors (PPARs) are lipid-activated transcription factors of the nuclear receptor superfamily with three distinct subtypes namely PPAR alpha, PPAR delta (also called PPAR beta) and PPAR gamma. All these subtypes heterodimerizes with Retinoid X receptor (RXR) and these heterodimers regulate transcription of various genes. PPAR-gamma (glitazone receptor) agonists have been used in the treatment of type 2 diabetes and dyslipidaemia. It is involved in the regulation of glucose and lipid metabolism. PPAR-gamma activates certain genes like Paraoxonase 1 which is responsible for hydrolyzing organophosphates. PPAR-gamma agonists may also be therapeutically important in the treatment of coronary artery disease, obesity and cancer and atherosclerosis.
# NCGC Assay Protocol Summary Using a beta-lactamase reporter-gene under control of Peroxisome Proliferator-Activated-gamma (PPAR-gamma) response element, a cell-based assay [GeneBLAzer PPAR-gamma-UAS-bla assay developed by Invitrogen] was used to measure PPAR-gamma ligands signaling. GeneBLAzer PPAR-gamma-UAS-bla-HEK293 cells were used with assay medium containing 1% charcoal/dextran treated FBS. The assay was performed in clear bottom black Greiner 1536-well plates. Rosiglitazone was used in the screen as the positive control. Library compounds were measured for their ability to stimulate the reporter gene activity. Compounds were screened in a titration series in 1536-well format. The fluorescence intensity (405 nm excitation, 460/530 nm emission) was measured using an EnVision plate reader. Data was normalized relative to Rosiglitazone control (2 uM, 100%), and DMSO only wells (basal, 0%). Concentration-response titration points for each compound were fitted to the Hill equation yielding concentrations of half-maximal stimulation (EC50) and maximal response (efficacy) values. qHTS protocol for PPAR-gamma beta-lactamase assay in agonist mode [Step] [Parameter] [Value] [Description] 1. Reagent; 6 uL; 3000 cells/well 2. Incubation; 37 C for 6 - 6.5 hrs 3. Compounds; 23 nL; 0.59 nM to 92 uM 4. Controls (Rosiglitazone); 23 nL, - One column with dose response, start 19 uM, 1:3 dilutions in duplicates - Final concentrations of 2 uM and 0.5 uM in two columns 5. Incubation; 37 C for 16 hrs 6. Detection reagent; 1 uL of CCF4-dye 7. Incubation; RT for 2 hrs 8. Detection; Fluorescence; Envision plate reader
Compound,activation,Potency
CCOP(=O)(O)C(N)=O,-3.92% (inactive),
Cc1cc(Cl)ccc1OCC(=O)O,,inactive
N#CN=C1SCCN1Cc1ccc(Cl)nc1,1.91% (inactive),
CCOP(=S)(OCC)SCSP(=S)(OCC)OCC,2.69% (inactive),
CCOC(=O)C(Cl)Cc1cc(-n2nc(C)n(C(F)F)c2=O)c(F)cc1Cl (stereo not given),-8.5% (inactive),
CC1(C)Cc2cccc(O)c2O1,-2.13% (inactive),
CCOP(=O)(NC(C)C)Oc1ccc(S(C)=O)c(C)c1 (stereo not given),-1.52% (inactive),
O=S(=O)(c1ccc(O)cc1)c1ccc(O)cc1,-5.67% (inactive),
Cc1cc(Cl)ccc1N=CN(C)C,-7.71% (inactive),
CC(C)(C)N(NC(=O)c1ccc(Cl)cc1)C(=O)c1ccccc1,-2.09% (inactive),
CCCCC(C#N)(Cn1cncn1)c1ccc(Cl)cc1 (stereo not given),-1.33% (inactive),
CCN(CC)c1nc(C)cc(OP(=S)(OC)OC)n1,7.98% (inactive),
ClC1=C(Cl)C2(Cl)C3C4OC4C(Cl)C3C1(Cl)C2(Cl)Cl (stereo not given),-6.73% (inactive),
CCOS(=O)(=O)OCC,2.71% (inactive),
COC(=O)c1c(C(F)F)nc(C(F)(F)F)c(C2=NCCS2)c1CC(C)C,9.38% (inactive),
CCOP(=S)(Oc1cnc(C(C)(C)C)nc1)OC(C)C (stereo not given),-6.63% (inactive),
O=C(O)C(F)(F)C(F)(F)C(F)(F)C(F)(F)C(F)(F)F,0.396% (inactive),
Cc1ccn2nc(S(=O)(=O)Nc3c(F)cccc3F)nc2n1,-3.9% (inactive),
CCOP(=S)(OCC)Oc1nc(Cl)n(C(C)C)n1,4.89% (inactive),
O=P(O)(O)CCCl,,inactive

Compound,activation,Potency
CC(C)(c1ccccc1)c1cc(-n2nc3ccccc3n2)c(O)c(C(C)(C)c2ccccc2)c1,1.67% (inactive),
COc1ccc(/C(=C/C(=O)N2CCOCC2)c2ccc(Cl)cc2)cc1OC,-0.261% (inactive),
[Ga]#[As],0.0597% (inactive),
COc1ccc(-c2ccccc2)cc1NNC(=O)OC(C)C,-1.91% (inactive),
Clc1ccc([C@@]2(Cn3cncn3)C[C@@H](Br)CO2)c(Cl)c1,-5.57% (inactive),
Clc1ccc(C(Cl)(Cl)Cl)cc1,5.23% (inactive),
O=P(Oc1ccccc1)(Oc1ccccc1)Oc1ccccc1,6.51% (inactive),
CCOP(=S)(OCC)Oc1ccc(S(C)=O)cc1 (stereo not given),2.87% (inactive),
CN1COCN(Cc2cnc(Cl)s2)/C1=N\[N+](=O)[O-],1.35% (inactive),
CCN(CC)C(=O)SCc1ccc(Cl)cc1,-3.67% (inactive),
Nc1ccc([N+](=O)[O-])cc1Cl,-5.1% (inactive),
CSc1nc(NC(C)C)nc(NC(C)C)n1,10.1% (inactive),
CCc1ccc(C(=O)NN(C(=O)c2cc(C)cc(C)c2)C(C)(C)C)cc1,-11% (inactive),
CCOC(=O)C(C)Oc1ccc(Oc2nc3ccc(Cl)cc3o2)cc1 (stereo not given),11.4% (inactive),
CCOP(=S)(OCC)Oc1cnc2ccccc2n1,-0.949% (inactive),
C#CCN1C(=O)COc2cc(F)c(N3C(=O)C4=C(CCCC4)C3=O)cc21,-6.4% (inactive),
COC[C@H](C)N(C(=O)CCl)c1c(C)csc1C,-13.2% (inactive),
COc1cc(OC)nc(NC(=O)NS(=O)(=O)c2ncccc2OCC(F)(F)F)n1,-0.739% (inactive),
CCSC(=O)N(CC)C1CCCCC1,1.22% (inactive),
CC(C)[C@H](C(=O)O[C@H](C#N)c1cccc(Oc2ccccc2)c1)c1ccc(Cl)cc1,-0.0762% (inactive),
